Source: PubChem
HCMV inh: human cytomegalovirus inhibition | hit rate 4.5% among 410,000 | HFF cells, HCMV-luciferase reporter, 72 h; active compounds read low | activity change, negative = inhibition, % at 57.5 µM; in the data active means activity change below about -60%; inconclusive means no clear call, values can overlap the other calls; inactive means above about -39%; further: on the % scale 0 is the no-effect control and ±100 the full control effect
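Two compound doses tested in HFFs infected with HCMV-luciferase, MOI 1 PFU/cell, 72 h at 37C. Lysate luminescence read with OneGlo; data normalized against buffer-only and 10uM Salinomycin inhibitor controls.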
SARS PLpro yeast: blocks SARS-CoV papain-like protease in a yeast assay; S. cerevisiae expressing SARS-CoV PLpro, growth rescue; Potency, µM (doses to about 32.9 µM), inactives show at the highest dose activity, positive = growth rescue, usual class: activators; hit rate 0.19% among 330,000; calls by dose curve; further: potency means the concentration at half of the fitted maximal effect; 0% is about no effect; nearly all actives have a fitted effect of over 55% in size
LASV entry inh: inhibitors of Lassa virus binding or cell entry; Potency, µM (series often up to 37.9 µM), without a hit: at the highest dose activity change, negative = inhibition, usual class: inhibitors; hit rate 1.2% among 300,000; Lassa virus pseudotype entry inhibition, cell reporter; calls by dose curve; tested in HEK293 cells; further: potency means the concentration at half of the fitted maximal effect; on the % scale 0 is the no-effect control and ±100 the full control effect; nearly all actives have a fitted effect of over 50% in size
HCV inhibitor: inhibitors of hepatitis C virus infection; Huh7.5.1 HCVcc-Cre infection, luciferase reporter, 44 h; Potency, µM (series often up to 41.8 µM), inactives show at the highest dose activity change, negative = inhibition, most hits filed as inhibitors; hit rate 3.4% among 340,000; AID 651820; active means well fitted inhibition curve with a large enough effect; inconclusive means small, poorly fitted or top-dose-only effect, or another doubt; inactive means no such curve, though single readings can be large or run the other way; further: potency means the concentration at half of the fitted maximal effect; on the % scale 0 is the no-effect control and ±100 the full control effect
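Luciferase read-out (15 sec integration) after a 15 min room-temperature substrate step quantifies HCVcc-Cre infection. Cells, 1,000 per well, had compound added 4 h post-plating, then virus at ~0.5 moi, and were cultured 44 h.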
FMDV antiviral: blocks foot and mouth disease virus. FMDV antiviral cell-based qHTS. Potency, µM (doses to about 57.9 µM), for inactives: at the top dose activity change, negative = inhibition, hits mostly inhibitors. hit rate 1.2% among 410,000. AID 1159524; calls by dose curve; tested in HEK293T cells; further: read-out not given here; potency means the concentration at half of the fitted maximal effect; on the % scale 0 is the no-effect control and ±100 the full control effect; nearly all actives have a fitted effect of over 45% in size
MARV entry inh: blocks Marburg virus binding to or entry into cells. Marburg virus pseudotyped entry inhibition, cell reporter. Potency, µM (top dose mostly 37.8 µM), inactives show top-dose activity change, negative = inhibition, actives largely listed as inhibitors. AID 540276. hit rate 1.8% among 300,000; calls by dose curve; tested in HEK293 cells; further: potency means the concentration at half of the fitted maximal effect; on the % scale 0 is the no-effect control and ±100 the full control effect
An asterisk follows results filed as active; ? = inconclusive; / = not tested or not shown; [ ] = dose if it differs, or a comment. Most compounds without a hit are left out; they make up all but 8% or so of the library.

SMILES	HCMV inh	SARS PLpro yeast	LASV entry inh	HCV inhibitor	FMDV antiviral	MARV entry inh
COc1ccc(Cc2c(-c3ccc(OC)c(OC)c3)nc3c(C)cc(Br)cn23)c(C)c1	-61.2*	/	/	/	?	/
CCCN(Cc1cccs1)C(=O)Nc1cc(C)ccc1OC	-17.5	/	16.7%[46.1 µM]	/	-4.9%	4.7%[46.1 µM]
Cc1ccn2c(NCc3ccc4c(c3)OCO4)c(-c3ccc(O)cc3)nc2c1	30.7	7.94µM*	1.8%	-2.1%	15.7%	1.4%
CCn1cc(SCC(=O)NCc2ccc3c(c2)OCO3)c2ccccc21	26.5	-1.4%	/	10µM*	5.1%	/
Oc1ccc(-[n+]2c(-c3ccccc3)cc(-c3ccccc3)cc2-c2ccccc2)cc1	-96.7*	-0.5%	/	8.91µM*	10µM*	/
Cc1ccc(-c2c(C(=O)N3CCN(c4cccc(C)c4)C(C)C3)oc(=O)c3ccccc23)cc1 (stereo not given)	-70.1*	/	?	/	?	?
COc1ccc(Nc2nc(N)c([N+](=O)[O-])c(NCCO)n2)cc1	32.7	-3.3%	-13.4%	-0.2%	18.9%	?
CC(C)[C@H](NC(=O)c1ccccc1Cl)C(=O)Nc1nc(-c2ccccn2)cs1	-82.7*	-2.4%	?	?	?	?
CCCC(=O)NC(c1ccc(C(C)C)cc1)c1ccc2cccnc2c1O (stereo not given)	-97.9*	?	4.47µM*	1.78µM*	-15.9%	?
O=C(CCl)c1cc2c3c(c1)CC(=O)N3CCC2	24.7	?	1.7%[46.1 µM]	-13.5%	22.4µM*	?
S=C1CSc2ccccc2N1	?	-1.3%	-4.6%	-1.4%	1.9%	23.9%
COc1cccc(Cn2c(CNC(=O)c3cc([N+](=O)[O-])ccc3Cl)nc3cccnc32)c1	?	/	-18.3%[46.1 µM]	/	-25.0%	/
CCCC[C@H](CCC(=O)Nc1ccc(C(=O)OCC)cc1)C(=O)O	/	/	/	/	/	2.5%
CC(C)n1c(SCC(=O)Nc2ccc(F)cc2)nc2c(oc3ccccc32)c1=O	-18.8	/	/	/	0.0%	5.7%[46.1 µM]
Cc1ccc(C23CC4CC(CC(CC(=O)N5CCOCC5)(C4)C2)C3)cc1	-37.5	-9.4%	8.2µM*	?	?	?
C=CCC(CC=C)(CNC(=O)C(=O)Nc1cccc(C(F)(F)F)c1)c1ccccc1	32.3	/	20.6%[46.1 µM]	/	-20.8%	12.0%[46.1 µM]
CN(C)CCCN(C(=O)c1ccc2c(c1)CCCC2)c1nc2ccc(Cl)cc2s1	-78.6*	-35.8%	?	7.94µM*	28.2µM*	?
COc1ccc(NC(=O)CCC(=O)c2cccs2)cc1S(=O)(=O)Nc1ccc(Cl)cc1	68.1	-3.7%	6.0%	-20.7%	9.4%	-41.6%
O=C(CCn1c(=O)c2cccn2c2cccnc21)NCc1cccc(Br)c1	-60.7*	/	-4.2%[46.1 µM]	/	-8.3%	/
CCOc1ccc(NC(=O)CC2C(=O)N(c3ccccc3)C(=O)N2C2CCCC2)cc1 (stereo not given)	-6.4	/	?	/	-9.4%	/
CCc1n[n+](CC(=O)c2ccccc2)c(N)s1	-7.4	-8.1%	7.94µM*	-10.9%	-51.9%	?
Clc1ccc(-c2csc(=Nc3cccnc3)n2CCCn2ccnc2)cc1Cl	-93.6*	9.6%	?	11.2µM*	31.6µM*	?
Cc1ccc2c(c1)Oc1ccc(NC(=O)CCCl)cc1C(=O)N2	-90.5*	-0.1%	/	?	-6.1%	/
COc1cc(C2c3cc4c(cc3OC(NNC(N)=O)C2C)OCO4)cc(OC)c1OC (stereo not given)	-86.3*	/	?	?	-14.0%	?
COCN(C#N)c1nc(N(C)C)nc(N(C)C)n1	3.1	0.1%	/	?	2.1%	-14.7%[46.1 µM]
CC(C)C(NS(C)(=O)=O)c1nnc2n1CCN(Cc1ccc(Cl)cc1)CC2 (stereo not given)	/	/	/	/	-9.6%	/
N#Cc1cc2c(nc1SCC(=O)Nc1cc(Cl)ccc1Cl)C1CCN2CC1	-87.7*	3.1%	?	?	?	-23.3%
COc1ccc(CN2CCN(c3ncnc4sc5c(c34)CCCC5)CC2)cc1F	-69.8*	/	-4.2%[46.1 µM]	/	?	7.0%[46.1 µM]
